Test results as given in PubChem BioAssay.
Unmarked numbers belong to inactive results. The rule behind the calls is not given here.

These compounds were tested against Pantothenate synthetase (Mycobacterium tuberculosis (strain ATCC 25618 / H37Rv)) (UniProt P9WIL5) (assay: Coupled enzyme confirmation of inhibitors against recombinant Mtb PanC (AID 375;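 note: 0% = full reaction with vehicle and 100% = no enzyme background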)). Details: coupled enzyme assay; at 10 µM, stronger effect = higher value.
Pantothenate synthetase (Mycobacterium tuberculosis (strain ATCC 25618 / H37Rv)), sequence (P9WIL5 whole entry, looked up): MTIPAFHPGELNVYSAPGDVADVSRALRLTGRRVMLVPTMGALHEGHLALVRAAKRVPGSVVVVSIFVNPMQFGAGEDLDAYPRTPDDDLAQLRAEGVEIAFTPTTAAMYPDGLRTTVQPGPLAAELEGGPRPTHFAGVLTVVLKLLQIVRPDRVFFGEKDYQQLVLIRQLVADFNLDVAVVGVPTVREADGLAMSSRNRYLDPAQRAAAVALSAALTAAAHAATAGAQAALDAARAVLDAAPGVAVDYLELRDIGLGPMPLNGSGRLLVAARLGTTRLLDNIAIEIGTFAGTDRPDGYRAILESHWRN

Row | Compound | inhibition [%]
1 | Cc1ccc(C(=O)N2CCCC(c3nc4c(nnn4Cc4ccccc4)c(=O)[nH]3)C2)cc1 (stereo not given) | 1
2 | CCCN(CCC)C(=O)C1CCN(c2cc(C)nc3c(-c4ccc(OC)c(OC)c4)c(C)nn23)CC1 | 0
3 | CCOC(=O)N1CCC(NC(=O)CS(=O)(=O)Cc2nc(-c3ccccc3C)oc2C)CC1 | 3
4 | CN(Cc1ccccc1)Cc1nc2c([nH]1)c(=O)[nH]c(=O)n2C | 7
5 | CCOc1ccc(-c2nc(C#N)c(NCc3ccc4c(c3)OCO4)o2)cc1 | 3
6 | CC(C)OC(=O)CSc1nnc(-c2cccnc2)n1Cc1ccccc1 | 3
7 | Cc1nnc(SCC(=O)N2CCC(C(N)=O)CC2)s1 | 0
8 | CNCCC(Oc1ccc(C(F)(F)F)cc1)c1ccccc1 (stereo not given) | 4
9 | CN(C)C(CN1C(=O)C2CC=CCC2C1=O)c1cn(C)c2ccccc12 (stereo not given) | 0
10 | Cc1noc(C(=O)Nc2ccc3c(c2)OCO3)c1Cl | 0
11 | Cc1cccc(-c2cc3nc4c(c(N5CCOCC5)n3n2)CCCC4)c1 | 0
12 | C(=C\c1ccccc1)/CN1CCN(C(c2ccccc2)c2ccccc2)CC1 | 0
13 | COc1ccc(-c2nc(CCNC(=O)c3ccco3)cs2)cc1OC | 5
14 | Cc1nnc(SCC(=O)N2CCN(S(=O)(=O)c3ccccc3)CC2)[nH]c1=O | 0
15 | COc1cc(Cl)c(C)cc1NC(=O)COC(=O)c1cnc(C)cn1 | 0
16 | COc1ccc(-n2nnnc2SCC(=O)N2CCOCC2)cc1 | 3
17 | CCOc1ccc(C2CC(c3cccc(C)c3)n3ncnc3N2)cc1 (stereo not given) | 0
18 | [O-][n+]1onc2c1CCc1nnc(-c3ccccc3)cc1-2 | 0
19 | O=C1NC(c2ccccc2)(C(F)(F)F)SC2=NCCCN12 (stereo not given) | 0
20 | COc1cc(C2C3=C(CC(C)(C)CC3=O)Nc3c2c(=O)[nH]c(=O)n3Cc2ccccc2)ccc1O (stereo not given) | 4

Row | Compound | inhibition [%]
21 | CCC(Sc1nc(-c2ccccc2)c(C#N)c(=O)[nH]1)C(=O)Nc1cc(C)on1 (stereo not given) | 0
22 | COCCN1C(=O)C(=O)/C(=C(/O)c2cccc(S(=O)(=O)N(C)C)c2)C12C(=O)N(C)c1ccccc12 (stereo not given) | 8
23 | CCOc1ccc(N(CC(=O)Nc2ccc(F)c(F)c2)S(=O)(=O)c2c(C)noc2C)cc1 | 4
24 | COc1ccc(-c2nc(C)c(C(C)=O)n2O)cc1OC | 0
25 | COCCCNC(=O)CCn1c(=O)c2ccccc2n(CC(=O)Nc2ccc(C)cc2C)c1=O | 0
26 | NC(=O)c1cccc2c1C(=O)N(C1CCCCC1)C2 | 0
27 | Cc1ccc(NC(=O)c2ccccc2F)nc1 | 2
28 | Cc1ccc(C(c2nnnn2CCC(C)C)N2CCN(C)CC2)cc1 (stereo not given) | 2
29 | CS(=O)(=O)N(CC(=O)Nc1cccc(F)c1)Cc1ccccc1 | 0
30 | O=C(CNC(=O)c1cc2ccccc2o1)NCc1cccs1 | 0
31 | CCN(CC)S(=O)(=O)c1cccc2c(N(C)C)cccc12 | 0
32 | FC(F)(F)c1cc(-c2ccco2)nc(-n2nnc3ccccc32)n1 | 0
33 | CCCCC(CC)Cn1c2nc3ccccc3nc2c2c(=N)oc(C)nc21 (stereo not given) | 7
34 | O=C(CCCOc1ccccc1)N1CCN(c2ccccn2)CC1 | 3
35 | Cc1[nH]c2c(C)cccc2c(=O)c1Br | 0
36 | CN(Cc1ccccc1)S(=O)(=O)c1ccc(S(=O)(=O)N2CCN(CCC#N)CC2)cc1 | 0
37 | COC(=O)CN(Cc1ccco1)S(=O)(=O)c1ccccc1 | 1
38 | Fc1cccc2sc(N3CCOCC3)nc12 | 1
39 | Cc1ccc(S(=O)(=O)N(CC(=O)N2CCOCC2)CC(=O)N2CCOCC2)cc1 | 0
40 | COc1ccc(/C(O)=C2/C(=O)C(=O)N(CCN(C)C)C2c2ccccn2)cc1OC (stereo not given) | 0
